Data taken from PubChem BioAssay AID1851 (National Center for Advancing Translational Sciences (NCATS), 2009).
Where “and” joins values, the source holds several entries; their conditions need not be identical. Equal entries are not always repeated. In all, about 16,000 compounds went through this assay and about 4,000 (25%) were called active. Inconclusive results (about 26%) are left out. The call rests on the fitted dose curve; in most records, active means well fitted curve in the direction sought with a large enough effect; inconclusive means small, poorly fitted or top-dose-only effect, or effect the other way; inactive means no such curve, though single readings can be large or run the other way. Only a sample is shown. Some structures have more than one record in an assay (separate samples or runs), and their calls can disagree.

Target: Cytochrome P450 2C9 (Homo sapiens) (UniProt P11712)
Sequence (P11712 whole entry, looked up): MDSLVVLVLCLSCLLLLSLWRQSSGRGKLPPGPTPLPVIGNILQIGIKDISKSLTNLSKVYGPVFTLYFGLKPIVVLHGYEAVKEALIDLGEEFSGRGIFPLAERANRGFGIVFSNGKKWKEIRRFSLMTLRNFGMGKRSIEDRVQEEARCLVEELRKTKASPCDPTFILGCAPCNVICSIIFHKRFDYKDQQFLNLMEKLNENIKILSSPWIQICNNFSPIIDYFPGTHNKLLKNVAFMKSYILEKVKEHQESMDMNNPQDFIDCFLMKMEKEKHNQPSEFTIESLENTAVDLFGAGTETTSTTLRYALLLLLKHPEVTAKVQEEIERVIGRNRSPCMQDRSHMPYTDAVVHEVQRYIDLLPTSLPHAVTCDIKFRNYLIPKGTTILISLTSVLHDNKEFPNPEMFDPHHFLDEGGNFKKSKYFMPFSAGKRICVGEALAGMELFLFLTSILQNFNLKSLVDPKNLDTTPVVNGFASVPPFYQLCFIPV
Assay: Cytochrome panel assay with activity outcomes
Conditions: recombinant CYP, pro-luciferin dealkylation, luminescence, p450-cyp2c9; series mostly up to 57.1 µM
On the % scale 0 is the no-effect control and ±100 the full control effect.

AC50, inactive:
Cc1c(-c2ccccc2)oc2c(C(=O)OCCN3CCCCC3)cccc2c1=O
COc1ccccc1CN1CC[C@@]2(CCCN(C(=O)c3cccn3C)C2)C1
Cc1cc(C)n(-c2ccc(F)cc2)c(=O)c1C(=O)O
CCOc1ccccc1NC(=O)CCC(=O)O
Cl/C(=C\n1cncn1)c1ccc(Cl)cc1Cl
COCCCNC(=O)/C=C/c1ccc(Cl)cc1
CCCCNc1c(C(=O)OCC)c(C)nc2c1cnn2CC
Cc1cc(OC(=O)c2ccccc2Br)cc(=O)n1C
O=C(O)c1ccccc1OP(=O)(O)O
COc1ccc(NC(=O)N2CCCC3(CCN(S(C)(=O)=O)CC3)C2)cc1
COc1cccc(Cn2c(=O)cnc3cnc(OC)nc32)c1
CCCN(CC1CC1)c1nc(C)nc(Nc2c(Cl)cc(Cl)cc2Cl)c1Cl
COC(=O)c1cc(/C=C/c2ccccc2)on1
COc1ccc(-n2c(=O)c(-c3cccc(C#N)c3)nc3cnc(N4CCNCC4)nc32)cc1
O=C(c1ccco1)N1CCC[C@@]2(CCN(c3ccccc3)C2)C1
CCCCCCCCCCCCCCC[C@@H](O)[C@@H](N)CO
CCNc1ncc2nc(-c3ccccc3)c(=O)n(Cc3cccs3)c2n1
COCCn1nc2cc(C(=O)NCc3cc(C(F)(F)F)cc(C(F)(F)F)c3)ccc2c1OC
Cc1ccc(NC(=O)c2sc3ccccc3c2Cl)nc1
O=C(c1ccc(F)cc1)C1CCN(CCCCc2ccccc2)CC1
CCN(CC)CCOC(=O)c1ccc(N)cc1
CCN(CC)CCC[C@H](C)Nc1c2ccc(Cl)cc2nc2ccc(OC)cc12
O[C@@H](c1ccccc1)C1CCN(CCc2ccccc2)CC1
C=CCn1cc(Cl)c(=O)n(CC=C)c1=O
CC1=C(C)/C(=N\OC(=O)/C=C/c2ccccc2)C=CC1=O
COCC(=O)N1CCC[C@@]2(CCN(C(c3ccccc3)c3ccccc3)C2)C1
Cc1c(NC(=O)CN2CCN(c3ccccc3)CC2)c(=O)n(-c2ccccc2)n1C
Cc1ccc(S(=O)(=O)ON=C2CCN(S(=O)(=O)c3ccccc3)CC2)cc1
CCOCc1cnc(C)nc1NCC(=O)c1c(C)[nH]c2ccccc12
C[C@@H](CCc1ccccc1)NC[C@H](O)c1ccc(O)c(C(N)=O)c1
O=c1cnc2cnc(Oc3ccccc3)nc2n1C1CC1
CN(C(=O)C(Cl)Cl)c1ccc(OC(=O)c2ccco2)cc1
Nc1nc(-c2cccs2)cs1
Cc1cccc(C)c1OC[C@@H](N)C(C)C
CN1CC[C@@]2(CCCN(C(=O)c3cccn3C)C2)C1
O=C(CN1CCCCC1)Nc1cccc([N+](=O)[O-])c1

AC50, active:
Cc1sc(NC(=O)C2C3CCC(O3)C2C(=O)O)c(C(=O)OC(C)C)c1-c1ccc(Cl)cc1 (centres undefined) 14.1 µM
Cn1cc(-c2nc3cnc(N4CCNCC4)nc3n(C3CC3)c2=O)c2ccccc21 3.98 µM
CCOc1ccc(NCc2nnc(SCc3ccccc3Cl)n2-c2ccccc2)cc1 7.94 µM
O=C(c1ccc(Cl)cc1)N1CCCC(c2ccccc2)=N1 10 µM
COc1cccc(Cn2c(=O)c(-c3cccc(C#N)c3)nc3cnc(OC)nc32)c1 12.6 µM
COc1ccc(NC(=O)CSc2nc(-c3ccc(C)cc3)cc(C(F)(F)F)c2C#N)cc1 0.794 µM
CC1CCN(C(=O)Nc2ccc3nsnc3c2)CC1 15.8 µM
Cc1ccc(C(=O)NNC(=O)CSc2nnc(-c3ccncc3)n2-c2ccc(C)cc2)cc1 5.01 µM
COC(=O)[C@@]1(Cc2ccccc2)[C@H]2c3cc(C(=O)N4CCCC4)n(Cc4ccccn4)c3C[C@H]2CN1C(=O)c1ccccc1 0.2 µM
N#Cc1c(-n2ccnc2)cccc1-n1ccnc1 0.562 µM
CCOc1cc(-c2noc(N)c2C#N)cc(OCC)c1OCC 7.94 µM
Cc1ccc(/C=N/n2c(COc3ccccc3)n[nH]c2=S)s1 4.47 µM
O=C(Cn1c(C(F)(F)F)nc2ccccc21)c1ccccc1 10 µM
CCn1c(SCC(=O)N2CCOCC2)nc2oc3c(Cl)cc(Cl)cc3c(=O)c2c1=O 3.98 µM
COC(=O)[C@@H]1CC[C@H](C)[C@@H](c2ccc(C)cc2)N1C(=O)c1ccc(/C=N\OC[C@@H](O)COCc2ccco2)cc1 3.98 µM
CCOC(=O)COc1cc(OCC(=O)OCC)c2c(=O)cc(-c3ccccc3)oc2c1 8.91 µM
CC(C)N(Cc1ccccc1)S(=O)(=O)c1n[nH]c(C(C)(C)C)n1 3.98 µM
CC(C)Oc1ccc(CNC(=O)CC(c2ccccc2)c2cc(Cl)ccc2O)cc1 (centres undefined) 2.24 µM
CO[C@H]1COC(=O)C/C=C\[C@H](C)[C@@H](OC)COC(=O)[C@@H](C)COC(=O)C/C=C\[C@@H]1C 2.51 µM
CS(=O)(=O)Nc1ccc([N+](=O)[O-])cc1Oc1ccccc1 3.16 µM
CCCCC#Cc1nc(NC)c2ncn([C@@H]3O[C@@H](CO)[C@H](O)[C@H]3O)c2n1 0.631 µM
CCCCCc1nc2c(C#N)c(-c3ccc(Cl)cc3)ccn2n1 3.55 µM
N#C/C(=N\O)c1nc(-c2ccccc2)cs1 22.4 µM
O=C(O)Cc1cc(I)c(Oc2ccc(O)c(I)c2)c(I)c1 5.01 µM
COc1ccc(C(C(=O)NCc2ccccc2)N(Cc2cccs2)C(=O)c2cnccn2)cc1 (centres undefined) 7.94 µM
COc1ccccc1CN(Cc1cc2cc3c(cc2[nH]c1=O)OCCO3)Cc1nnnn1Cc1ccco1 12.6 µM
O=C(O)c1ccccc1-c1ccccc1C(=O)Nc1ccc2c(c1)Cc1cc(F)ccc1-2 2.51 µM
CN(C)S(=O)(=O)Oc1ccc(Cl)cc1C(=O)Nc1cccc(C(F)(F)F)c1 7.94 µM
COc1cccc(-c2ccc3ncnc(NCCc4c[nH]c5ccc(OC)cc45)c3c2)c1 0.398 µM
CN(CC(=O)Nc1ccc(F)c(F)c1)S(=O)(=O)c1cccc2nsnc12 0.355 µM

AC50, inactive and 12.6 µM (active):
NCCCCNCCCN

activity, negative = inhibition, inactive:
CS[C@]12C(=O)C[C@]3(C)[C@@H](CC[C@@]3(O)C(=O)CO)[C@@H]1CCC1=CC(=O)CC[C@]12C 11.9% [at 11.4 µM]
CN(C)CCO[C@@H](c1ccc(Cl)cc1)c1ccccn1 -11.5% [at 25.6 µM]
Cc1ccc(S(=O)(=O)N[C@@H]2COC(=O)C/C=C\[C@H](C)COC(=O)N[C@@H](C)C(=O)C/C=C\[C@H]2C)cc1 7.18% [at 11.4 µM]
NC([N-]/N=C/c1ccccn1)=[S]=[Fe].O=S(=O)(O)O -29.5% [at 11.4 µM]
Cc1cnc(CNc2ncnc3ccc(-c4ccoc4)cc23)cn1 11.8% [at 2.29 µM]
CO[C@@H]1/C=C\CC(=O)N[C@@H](C)C(=O)OC[C@@H](OC)[C@H](C)CCCC(=O)OC[C@H]1C -25.9% [at 11.4 µM]
Fc1ccc(Nc2ccnc(-c3ccoc3)n2)cc1 9.66% [at 2.29 µM]
CC1CCN(CC(=O)N2c3ccccc3Sc3cc4ccccc4cc32)CC1 -17.9% [at 11.4 µM]
CC(C)N=c1cc2n(-c3ccc(Cl)cc3)c3ccccc3nc-2cc1Nc1ccc(Cl)cc1 -15.2% [at 25.6 µM]
COCCNc1nc(-c2ccc(N(C)C)cc2)nc2ccccc12 8.62% [at 2.29 µM]
CNCCC=C1c2ccccc2C=Cc2ccccc21 15.2% [at 25.6 µM]
Cn1c(=O)n2n(c1=O)[C@H]1[C@H](O)[C@H]3O[C@H]3C(=O)[C@H]1CC2 7.6% [at 11.4 µM]
CN(C)CCNc1ccccn1 3.16% [at 11.4 µM]
CO[C@H]1COC(=O)C/C=C\[C@H](C)[C@H](OC)COC(=O)[C@@H](C)COC(=O)C/C=C\[C@@H]1C -5.38% [at 11.4 µM] and 5.78% [at 11.4 µM]
CC(=O)OC[C@@H]1O[C@@H](O/N=C2/C[C@@H](O)[C@@H](O)[C@@H]3[C@@H]4C(=O)N(C[C@@H]5CCCO5)C(=O)[C@H]4CC[C@H]23)[C@H](OC(C)=O)[C@H](OC(C)=O)[C@@H]1OC(C)=O 5.35% [at 11.4 µM]
S=C(Nc1ccc2c(c1)Cc1ccccc1-2)Nc1ccc2c(c1)Cc1ccccc1-2 1.69% [at 11.4 µM]
Nc1ncnc2nc(N3CCN(CCO)CC3)[nH]c12 -3.79% [at 11.4 µM]
COc1ccccc1-c1cc(NCc2cccnc2)ncn1 -17.3% [at 2.29 µM]
C#CCSc1n[nH]c(-c2ccco2)n1 0.366% [at 11.4 µM]
CN(Cc1ccco1)c1ncnc2ccc(-c3cccnc3)cc12 -16.8% [at 2.29 µM]
C/C(CCN1CCCc2nc(C)c(C)cc21)=N\OC[C@@H](C)[C@H](OCc1ccccc1)C(C)C 24.5% [at 11.4 µM]
Cc1cnc(CNc2nc(-c3ccccc3Cl)nc3ccccc23)cn1 7.89% [at 2.29 µM]
